From the supplement of paper PMC10681739

Molecular target: T1, ETS1 (UniProt P14921)
T1 sequence: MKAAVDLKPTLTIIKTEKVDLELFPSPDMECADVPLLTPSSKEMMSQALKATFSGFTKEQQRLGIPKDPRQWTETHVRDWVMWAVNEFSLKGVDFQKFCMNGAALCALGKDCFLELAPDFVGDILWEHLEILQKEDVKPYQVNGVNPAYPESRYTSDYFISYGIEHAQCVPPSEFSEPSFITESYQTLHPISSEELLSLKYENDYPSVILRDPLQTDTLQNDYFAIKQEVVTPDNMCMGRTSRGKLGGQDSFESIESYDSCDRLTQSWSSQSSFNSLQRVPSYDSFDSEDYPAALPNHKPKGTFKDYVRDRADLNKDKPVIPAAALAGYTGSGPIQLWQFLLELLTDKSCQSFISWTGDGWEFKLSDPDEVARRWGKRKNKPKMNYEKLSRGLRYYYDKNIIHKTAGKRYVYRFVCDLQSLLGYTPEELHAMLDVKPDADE
Assay: ETS1 binding intensity (PBM fluorescence), ETS1 alone (arbitrary fluorescence units); higher = stronger binding
Details: ETS1 concentration 1 nM; RUNX1 concentration 0 nM

Point of comparison: GCGGGAAAAGGGAAGTTTGCGGGAGGTCAAATCCAC, ETS1 binding intensity 563. Against it:
- ATCACTTGTTTCCGCCAGCAAACCACAGGTCCCCAG — lower, 417
- GAAGCGCTGGGCGGAAGTGGCTGTGGCTTTGCCCTT — higher, 9200
- TCTAGTTCTGGTTTCCGGACCGCATTCGGAACTAGA — higher, 1000
- AAAGTAGGTCCGGTCCGCGGGTGCGGTCGGGCATGC — lower, 427
- GGGAACTGGGGAAGGGGATGTGGTAACCAGAACCAC — lower, 543
- CCAAGCACTTCCTGCTGTTAGCTTTGTGGGCTGAGT — higher, 826
- TTACAGGGGCCGGAAGTGGCCTGCGGGCGGAGAAGT — higher, 21200
- TACTTCTTCCTGGCAGAGACCGGGAGTGCGGTCCGC — lower, 471
- CACCTCCTACTTCCCCCCGCTGATAACCACCAACCC — higher, 1700
- TCTTTAAAACCCGGAAGTTCCTGTGGTTCATACGCT — higher, 8500
- TTGTCAGATGGCGAAGGAAACCGCGAAATTCGCCAT — higher, 608
- CCGCCACCGGAAGCGCCCTCCTAATCCCCGCAGCGC — higher, 6290
- GCTTCTGAGGAAGTGCGTTCTGTGGGTAGGTGGAGT — higher, 677
- GGGGCCTCTGCTACTTCCTAGACCGCAAAATGGAGA — lower, 413
- TTCATTTCTACCTTCCTGTGGTCTTTTTGCCTCCGA — lower, 512
- CTGTCTGCTTCCCGTGGCCAGCCCTGACCGCGGCCC — lower, 351
- AAATGTGGCCGGATGCTCTGTGGGCGGGCGGCAGCT — higher, 2890
- TTCTTCACTTCCTTCTCTCCGTGGTTTCGCCATTAG — lower, 513
- GCATTGTGCTTCCGCTCGGGGAAAGACCGCTTACGG — higher, 789
- CCCTTCGCTTCCGCTCCGCGTTCCCACAATGCAGTG — higher, 884
- CCGCGCACCCGGAACTACCTCCCGACCCGCATCCCC — lower, 562
- GAGGCGTTTCCGCCTCCTTTTCGCGGTTGCCTTCTC — higher, 639
- GCTCAAGTACCGGAAAGGCCCGCAGAAAGAAGGGCA — higher, 1400
- CGACCGGAACCACTCTGAGGCGCTGCCGCAGACACC — lower, 533
- GAGGACTTCCGGGTGCGTGTGATATCTGCGGGCCCG — higher, 802
- GTGTGCGTGAGAAGAGGAAGTGGTTAGGAAGACACA — higher, 4030
- GTGCAGGGCCCGGAAGCTCAGTGTGGTTAAAGACAT — higher, 2010
- GGTCCGGATGTATAAAGCGCGGCCCCCTGCGGGGAG — higher, 910
- TACAACTTGCAACGGAAACCACTTCAGGTTCATTAC — higher, 1320
- CAGAAACATCCCTCCTGCCGCCGCTTTGTGGTACCA — lower, 378
- ACCGCCGGAAGTTTCTGCCGCGGCTTTGCGGGGACG — higher, 3320
- CCGCCGACACACTTCCGGCGGCCACCACAGGGTATT — higher, 3140
- AAAACAACTCCAGGATGTGGTTTTACTCAGAATGTA — higher, 1310
- AGAGTCTTTTTTCCTGAGCGTTTGCGGTTTTGACTT — lower, 430
- TCGCTTCCGGTGTCGGTTACAGACTGTGGTTGCCAT — higher, 3090
- GGGTGCAGACGGGAAGTTGCGGCTGCCAGCGAAGCT — higher, 1680
- TGGGGAGGCAGGAAACGGGCCTTGTGGTTGGGGGGT — higher, 4210
- CAGGTTGTTGAGGATGTGGAGAAACCGCAACCTCGT — higher, 581
- CTAAGCAGAGGCCGGAAGCGGTGGTTTTTAGCGGCT — higher, 10200
